Test results: PubChem BioAssay
The source made the active and inactive calls. Unless noted, how the calls were made is not given here.

Experiments:
[1] = test system: Wnt5a (protein binding on small-molecule microarray); assay: Wnt5a binders on small-molecule microarray, primary screen, biophysical, 635/667 nm fluorescence (AID 1142); details: 635 nm fluorescence, higher = more signal;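 further: fluorescence read at 667 nm with signal to noise per printed feature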
[2] = cell viability in Huh7 cells, primary screen, cytotoxicity control for HCV replication inhibitor project, CellTiter-Glo luminescence, basal, 48 h (AID 1143); details: Huh7 HCV replicon, higher = more signal, called active from +8 up or from −8 down;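 further: Huh7 hepatoma cells carrying a hepatitis C replication reporter with no stimulus; test concentration not given here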
[3] = P. aeruginosa biofilm formation inhibitors, primary screen, PAO1 strain, BacTiter-Glo luminescence, LB-PBS (AID 1144); details: 12 h, higher = more signal
[4] = CREB reporter modulators without forskolin, primary screen, cell-based, PC12, CRE-LacZ reporter, unstimulated (AID 1145); details: no forskolin, luminescence, 4.5 h, higher = more signal, called active from +8 up or from −8 down
[5] = CREB reporter modulators under forskolin, primary screen, cell-based, PC12, CRE-LacZ reporter, forskolin-stimulated (AID 1146); details: luminescence, 4.5 h, higher = more signal, called active from +8 up or from −8 down;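 further: PC12 cells with 6xCRE LacZ reporter stimulated by forskolin 10 µM; beta-galactosidase reporter signal reflecting CREB driven transcription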
[6] = target: Streptavidin (Streptomyces avidinii) (UniProt P22629); assay: streptavidin binders on small-molecule microarray, primary screen, artefact control for SMM compound annotation, biophysical, 635/667 nm fluorescence (AID 1147); details: streptavidin binding, higher = more signal;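 further: signal reflects streptavidin binding to arrayed compounds as a control protein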
Sequence of Streptavidin (Streptomyces avidinii) (P22629 whole entry, looked up): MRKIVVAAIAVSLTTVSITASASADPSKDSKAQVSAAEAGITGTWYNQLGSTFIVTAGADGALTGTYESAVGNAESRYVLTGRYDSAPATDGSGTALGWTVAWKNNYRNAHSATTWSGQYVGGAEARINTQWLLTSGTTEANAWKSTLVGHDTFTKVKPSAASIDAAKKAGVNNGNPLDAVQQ

[7] = small-molecule binders of probe aInhba, primary screen, biochemical, small-molecule microarray, 635/667 nm fluorescence (AID 1148); details: higher = more signal;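 further: score merges 667nm spot fluorescence with signal-to-noise for antibody binding to printed compounds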
[8] = target: Torsin-1A (Homo sapiens) (UniProt O14656); assay: torsin A binders from cell lysate, primary screen, small-molecule microarray, wild-type, 635/667 nm (AID 1149); details: COS7 hTOR1A-WT lysate, 635 nm fluorescence, higher = more signal
Sequence of Torsin-1A (Homo sapiens) (O14656 whole entry, looked up): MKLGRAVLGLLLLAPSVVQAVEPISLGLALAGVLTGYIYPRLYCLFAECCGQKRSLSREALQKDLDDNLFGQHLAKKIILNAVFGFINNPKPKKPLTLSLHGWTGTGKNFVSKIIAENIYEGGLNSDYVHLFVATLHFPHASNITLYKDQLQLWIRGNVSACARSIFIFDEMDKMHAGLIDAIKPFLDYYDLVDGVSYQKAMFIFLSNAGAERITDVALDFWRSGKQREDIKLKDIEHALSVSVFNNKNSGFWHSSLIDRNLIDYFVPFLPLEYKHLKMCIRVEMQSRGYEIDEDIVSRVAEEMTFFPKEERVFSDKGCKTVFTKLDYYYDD

[9] = target: Torsin-1A (Homo sapiens) (UniProt O14656); assay: small-molecule binders of mutant TOR1A in lysate, primary screen, cell lysate, small-molecule microarray, COS7 lysate, 635/667 nm fluorescence (AID 1150); details: COS7 hTOR1A mutant lysate, 635 nm fluorescence, higher = more signal;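 further: score pools 667 nm emission and signal to noise measuring lysate protein binding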
[10] = test system: Sonic hedgehog protein (Shh); assay: small-molecule binders of Shh protein, primary screen, biochemical, small-molecule microarray, 635/667 nm fluorescence (AID 1151); details: small-molecule microarray binding, 635 nm fluorescence; higher = more signal;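 further: Shh protein binding to compounds spotted on small-molecule microarray slides; score combines spot fluorescence intensity with signal-to-noise across triplicate slides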
[11] = E. coli DRC41 culture turbidity changes, primary screen, E. coli filamentation inducer project, strain DRC41, OD650, 48 h (AID 1152);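 further: E. coli MC1000 strain DRC41 lacking acrAB efflux pump and sulA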; details: E. coli DRC41 (acrAB sulA), higher = more signal, called active from +8 up or from −8 down
[12] = small-molecule binders of probe aLefty1, primary screen, biochemical, small-molecule microarray, 635/667 nm fluorescence (AID 1153); details: higher = more signal;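 further: score merges spot fluorescence with signal-to-noise ratio from the scanned slide images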
[13] = PSAC antagonists in infected red cells, primary screen, cell-based, P. falciparum Indochina, OD700, 1 h (AID 1154); details: P. falciparum Indochina infected RBC osmotic lysis, higher = more signal, called active from +8 up or from −8 down
[14] = PSAC antagonists in infected red cells, primary screen, cell-based, P. falciparum Indochina, OD700, 2 h (AID 1155);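 further: lysis reports solute entry through the parasite surface anion channel PSAC; channel blockers reduce lysis of infected cells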; details: P. falciparum Indochina infected erythrocytes, osmotic lysis OD700; higher = more signal, called active from +8 up or from −8 down
[15] = osmotic lysis modulators in infected erythrocytes, primary screen, PSAC antagonist project, cell-based, P. falciparum Indochina, OD700, 3 h (AID 1156); details: higher = more signal, called active from +8 up or from −8 down
[16] = PSAC antagonists in infected red cells, primary screen, cell-based, P. falciparum Indochina, OD700, 18 h (AID 1157); details: P. falciparum Indochina infected erythrocytes, osmotic lysis OD700, 18 h; higher = more signal, called active from +8 up or from −8 down
[17] = modulators of S6 phosphorylation in cells, primary screen, cell-based, A549, cytoblot, luminescence, serum-stimulated (AID 1158); details: A549 phospho-S6 cytoblot, 5 h, higher = more signal;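 further: serum-stimulated A549 lung adenocarcinoma cells; signal is phosphorylated S6 detected by cytoblot immunostaining with HRP secondary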
[18] = target: NADPH oxidase 2 (Homo sapiens) (UniProt P04839); assay: NOX2-dependent H2O2 signal modulators, primary screen, NOX inhibitor project, cell-based, HEK293-NOX2, PMA-stimulated, Amplex Red fluorescence (AID 1159); details: 45 min, higher = more signal, called active from +8 up or from −8 down; further: test concentration not given here
Sequence of NADPH oxidase 2 (Homo sapiens) (P04839 whole entry, looked up): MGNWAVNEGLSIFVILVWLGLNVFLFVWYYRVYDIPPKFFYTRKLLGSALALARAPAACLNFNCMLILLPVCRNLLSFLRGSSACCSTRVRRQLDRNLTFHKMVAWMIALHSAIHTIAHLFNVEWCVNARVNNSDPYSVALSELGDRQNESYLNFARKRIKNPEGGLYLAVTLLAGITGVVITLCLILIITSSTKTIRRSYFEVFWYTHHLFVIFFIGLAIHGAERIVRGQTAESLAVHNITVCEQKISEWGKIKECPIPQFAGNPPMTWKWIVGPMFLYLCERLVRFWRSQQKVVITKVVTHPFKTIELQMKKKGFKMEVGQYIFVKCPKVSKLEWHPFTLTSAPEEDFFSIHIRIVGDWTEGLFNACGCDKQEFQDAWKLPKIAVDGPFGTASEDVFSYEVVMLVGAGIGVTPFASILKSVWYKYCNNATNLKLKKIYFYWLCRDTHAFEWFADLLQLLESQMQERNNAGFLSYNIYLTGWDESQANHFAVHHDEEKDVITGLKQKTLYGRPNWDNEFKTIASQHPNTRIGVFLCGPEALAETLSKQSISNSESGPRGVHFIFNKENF

[19] = target: NADPH oxidase 4 (Homo sapiens) (UniProt Q9NPH5); assay: NOX4-dependent H2O2 signal modulators, primary screen, NOX inhibitor project, cell-based, HEK293-NOX4, tetracycline-induced, Amplex Red fluorescence (AID 1160); details: 45 min, higher = more signal, called active from +8 up or from −8 down
Sequence of NADPH oxidase 4 (Homo sapiens) (Q9NPH5 whole entry, looked up): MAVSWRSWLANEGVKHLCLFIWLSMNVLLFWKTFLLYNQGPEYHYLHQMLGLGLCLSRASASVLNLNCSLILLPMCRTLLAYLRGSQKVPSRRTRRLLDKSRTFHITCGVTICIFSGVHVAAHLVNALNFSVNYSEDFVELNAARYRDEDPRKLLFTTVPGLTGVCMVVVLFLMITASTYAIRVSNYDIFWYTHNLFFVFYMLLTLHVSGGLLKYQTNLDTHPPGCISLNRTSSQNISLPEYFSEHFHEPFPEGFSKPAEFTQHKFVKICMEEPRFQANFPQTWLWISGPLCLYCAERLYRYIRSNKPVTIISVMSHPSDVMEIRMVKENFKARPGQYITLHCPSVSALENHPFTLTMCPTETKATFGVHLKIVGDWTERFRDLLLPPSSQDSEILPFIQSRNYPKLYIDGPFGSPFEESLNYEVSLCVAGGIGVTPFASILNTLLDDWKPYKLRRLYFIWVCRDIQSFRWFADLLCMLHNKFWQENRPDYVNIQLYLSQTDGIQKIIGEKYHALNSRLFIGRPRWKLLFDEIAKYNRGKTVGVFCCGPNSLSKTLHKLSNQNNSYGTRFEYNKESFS

[20] = target: NADPH oxidase 5 (Homo sapiens) (UniProt Q96PH1); assay: NOX5-dependent H2O2 signal modulators, primary screen, NOX inhibitor project, cell-based, HEK293-NOX5, Amplex Red fluorescence (AID 1161); details: HEK293-NOX5, ionomycin, 45 min, higher = more signal
Sequence of NADPH oxidase 5 (Homo sapiens) (Q96PH1 whole entry, looked up): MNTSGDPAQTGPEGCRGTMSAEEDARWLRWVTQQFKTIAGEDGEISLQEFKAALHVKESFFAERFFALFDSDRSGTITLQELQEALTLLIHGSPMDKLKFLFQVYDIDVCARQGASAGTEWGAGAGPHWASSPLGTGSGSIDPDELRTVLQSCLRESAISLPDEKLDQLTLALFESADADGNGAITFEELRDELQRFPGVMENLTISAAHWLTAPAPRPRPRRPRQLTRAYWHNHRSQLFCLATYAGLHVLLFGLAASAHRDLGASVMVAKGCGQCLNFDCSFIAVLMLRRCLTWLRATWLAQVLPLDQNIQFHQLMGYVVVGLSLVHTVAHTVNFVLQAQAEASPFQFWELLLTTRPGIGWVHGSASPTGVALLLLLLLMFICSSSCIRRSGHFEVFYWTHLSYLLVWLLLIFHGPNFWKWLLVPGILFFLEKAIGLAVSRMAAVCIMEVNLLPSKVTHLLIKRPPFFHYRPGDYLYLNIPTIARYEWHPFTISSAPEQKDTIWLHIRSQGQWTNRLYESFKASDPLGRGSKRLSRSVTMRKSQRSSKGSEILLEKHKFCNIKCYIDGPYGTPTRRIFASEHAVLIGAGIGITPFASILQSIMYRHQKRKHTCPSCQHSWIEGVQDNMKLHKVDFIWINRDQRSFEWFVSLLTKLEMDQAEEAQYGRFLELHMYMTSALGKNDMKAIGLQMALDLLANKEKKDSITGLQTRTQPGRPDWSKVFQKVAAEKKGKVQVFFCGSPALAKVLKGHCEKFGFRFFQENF

| SMILES | composite z-score [1] | z-score [2] | z-score [3] | z-score [4] | z-score [5] | composite z-score [6] | composite z-score [7] | composite z-score [8] | composite z-score [9] | composite z-score [10] | z-score [11] | composite z-score [12] | z-score [13] | z-score [14] | z-score [15] | z-score [16] | z-score [17] | z-score [18] | z-score [19] | z-score [20] |
| --- | --- | --- | --- | --- | --- | --- | --- | --- | --- | --- | --- | --- | --- | --- | --- | --- | --- | --- | --- | --- |
| COCCCNC(=O)[C@@]1(C)c2ccccc2C(=O)N(c2ccc(C)cn2)[C@H]1c1ccc(CO)cc1 | -0.259 | 0.616 (inactive) | -0.252 (inactive) | 0.0279 (inactive) | 0.208 (inactive) | -1.4 | -0.202 | 0.152 | -1.17 | -0.0308 | -0.0018 (inactive) | -0.341 | 0.833 (inactive) | -0.186 (inactive) | 0.0037 (inactive) | -0.211 (inactive) | -0.161 | -1.02 (inactive) | -0.261 (inactive) | -1.7 |
| CCCCC(=C=CC[C@H](O)c1ccccc1OCCO)C[C@H](O)c1ccccn1 | -0.135 | -0.392 (inactive) | -0.0512 (inactive) | 6.34 (inactive) | -0.872 (inactive) | 0.597 | -0.0762 | 0.718 | 1.01 | 1.4 | 1.47 (inactive) | -0.0536 | 4.7 (inactive) | 1.16 (inactive) | 2.3 (inactive) | 0.576 (inactive) | 0.822 | -0.778 (inactive) | -0.193 (inactive) | -1.37 |
| CCOC(=O)C[C@H]1[C@H](OC(=O)c2ccc(C(=O)c3ccccc3)cc2)[C@@H](NC(=O)C2CCCCC2)c2cc(OCCCO)ccc2N1C(=O)Cc1ccc(OC)cc1 | 0.354 | -0.281 (inactive) | 0.193 (inactive) | 1.24 (inactive) | -0.0721 (inactive) | 0.519 | 0.0497 | 0.192 | 1.24 | 0.761 | 0.522 (inactive) | 0.271 | 2.32 (inactive) | 0.744 (inactive) | 0.0357 (inactive) | -0.206 (inactive) | 0.0093 | -1.38 (inactive) | 0.626 (inactive) | 1.74 |
| C=CCOC(=O)[C@@H]1[C@H]2C(=O)O[C@H](c3ccccc3)[C@H](c3ccccc3)N2[C@H](c2ccc(OCCOC(=O)[C@@H]3C[C@@H]4C(=O)N[C@@H](CCCCNC(C)=O)C(=O)N4[C@@H]3c3ccc(O)cc3)cc2)[C@@]12C(=O)Nc1ccc(I)cc12 | 0.681 | -0.0705 (inactive) | -0.128 (inactive) | -0.805 (inactive) | -1.32 (inactive) | -0.0068 | 0.591 | 0.928 | 0.27 | 1.81 | 0.158 (inactive) | 0.998 | 0.978 (inactive) | 1.08 (inactive) | 1.45 (inactive) | 0.718 (inactive) | -0.581 | 1.42 (inactive) | 1.35 (inactive) | 0.716 |
| COCCOC(=O)N1C(=O)[C@@]2(c3ccccc31)[C@H](c1ccccc1OCCO)N1[C@H](c3ccccc3)[C@H](c3ccccc3)OC(=O)[C@H]1[C@@H]2C(=O)N1CCc2cc(OC)c(OC)cc2C1 | 0.212 | -3.53 (inactive) | -1.04 (inactive) | 0.0736 (inactive) | 2.88 (inactive) | 0.02 | 0.255 | 0.517 | 0.546 | 1.24 | 0.0509 (inactive) | 0.433 | 2.79 (inactive) | 1.2 (inactive) | 1.68 (inactive) | 0.654 (inactive) | 0.0753 | 1.15 (inactive) | 0.39 (inactive) | -0.157 |
